High-throughput results: PubChem, National Center for Advancing Translational Sciences (NCATS)
Sampled rows, rich in hits. Any-hit rate of the full collection: about 19%.
TGFb inhibitor = blocks TGF-b signaling; HepG2 CAGA-GFP TGF-b/SMAD3 reporter, GFP fluorescence, 18 h; TGF-beta stimulated, 500 pg/mL final; Potency, µM (series often up to 46.1 µM), most hits filed as inhibitors; 410,000 tested, 1.2% active; further: nearly all actives have a fitted effect of over 65% in size
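Smad-responsive CAGA-GFP expression was quantified in HEPG2 cells exposed to compounds and 500 pg/mL final TGF-beta for 18 h at 37 degrees C; unstimulated wells defined full inhibition.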
IL1B secr inh = inflammasome signaling inhibition, IL-1 beta readout; THP-1 LPS/ATP IL-1B secretion, AlphaLISA, 16 h; hits give low values; 360,000 tested, 4.7% active; activity change, % at 57.5 µM; AID 743279; in the data active means activity change below about -50%; inconclusive means mostly about -30% to -49%
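THP-1 cells pretreated 1 hr with compounds (up to 57.5 uM final), then stimulated with LPS (250 ng/mL final) plus ATP (1.25 mM final); secreted IL-1B measured by AlphaLISA after 16 hr, decreased signal indicating inhibition.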
TDP1 inh = TDP1 (human) enzyme inhibition; Q9NUW8; recombinant TDP1, AlphaScreen DNA substrate cleavage; Potency, µM (doses to about 130 µM), usual class: inhibitors; 350,000 tested, 0.28% active; AID 485290; further: nearly all actives have a fitted effect of over 40% in size
Target sequence (Q9NUW8 whole entry, looked up): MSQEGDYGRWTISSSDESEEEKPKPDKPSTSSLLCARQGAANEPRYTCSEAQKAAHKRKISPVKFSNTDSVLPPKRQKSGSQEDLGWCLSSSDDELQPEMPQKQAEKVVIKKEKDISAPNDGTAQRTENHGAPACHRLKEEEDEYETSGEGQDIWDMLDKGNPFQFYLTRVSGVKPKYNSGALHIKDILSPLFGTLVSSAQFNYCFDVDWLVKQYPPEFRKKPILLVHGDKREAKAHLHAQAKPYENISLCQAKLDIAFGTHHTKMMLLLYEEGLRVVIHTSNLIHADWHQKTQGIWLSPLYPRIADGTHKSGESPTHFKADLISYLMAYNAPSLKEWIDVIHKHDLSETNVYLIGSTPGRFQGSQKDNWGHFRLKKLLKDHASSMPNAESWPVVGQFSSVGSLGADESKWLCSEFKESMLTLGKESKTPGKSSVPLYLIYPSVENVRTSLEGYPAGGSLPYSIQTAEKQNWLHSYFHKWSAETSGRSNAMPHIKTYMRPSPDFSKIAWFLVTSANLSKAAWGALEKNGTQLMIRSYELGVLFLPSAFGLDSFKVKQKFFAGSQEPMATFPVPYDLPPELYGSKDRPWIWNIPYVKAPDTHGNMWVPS
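Signal: AlphaScreen proximity between streptavidin donor and anti-FITC acceptor beads on intact substrate. Reaction: Tdp1 1 nM, substrate 15 nM final, 5 min RT after 15 min compound preincubation.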
HepG2 tox = HepG2 cytotoxicity, counter-screen for TGF-b inhibitors; HepG2 CAGA-GFP viability, ATP luminescence, 18 h; Potency, µM (highest dose often 46.1 µM), usual class: cytotoxic; 410,000 tested, 0.76% active; AID 588856
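CellTiter-Glo luminescence gave cytotoxicity after 18 hours at 37 degrees C. The cells were HepG2 CAGA-GFP in 1% FBS DMEM, stimulated with 500 pg/mL TGF-beta after compound addition. %Activity was normalised to no-cell wells (complete cell-killing) and DMSO (no toxicity), and curves were fitted and classified.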
DT40 TDP1 no CPT = qHTS for Inhibitors of human tyrosyl-DNA phosphodiesterase 1 (TDP1): qHTS in cells in absence of CPT. DT40 Tdp1-/- hTDP1 cells, no CPT, ATP luminescence, 48 h. Potency, µM (highest dose often 46.2 µM), usual class: inhibitors. 420,000 tested, 15% active; further: nearly all actives have a fitted effect of over 55% in size
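Luminescent ATP content (CellTiter-Glo) served as the growth readout. Knockout chicken DT40 cells expressing human TDP1 were exposed to compounds without camptothecin for a minimum 48 hr at 37 °C.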
DT40 TDP1 CPT = DT40-hTDP1 cell growth loss with CPT. 420,000 tested, 12% active. chicken DT40 Tdp1-/-;hTDP1 cells + 20 nM CPT, ATP luminescence, 48 h. AID 686979. Potency, µM (doses to about 46.2 µM), usual class: inhibitors; further: nearly all actives have a fitted effect of over 55% in size
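Cell growth measured by CellTiter-Glo luminescence after a minimum 48 h, 37 C compound exposure with 20 nM CPT in Tdp1-knockout DT40 cells stably expressing hTDP1, seeded 400/well; qHTS titration format.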
Numbers stand for hits; - = inactive; ? = inconclusive; . = no result shown; [ ] = remark or other dose. Unless noted, the call rests on the fitted dose curve; in most records, active means well fitted curve in the direction sought with a large enough effect; inconclusive means small, poorly fitted or top-dose-only effect, or another doubt; inactive means no such curve, though single readings can be large; an effect the other way counts as inactive or inconclusive.

SMILES	TGFb inhibitor	IL1B secr inh	TDP1 inh	HepG2 tox	DT40 TDP1 no CPT	DT40 TDP1 CPT
Cc1ccc(S(=O)(=O)NCC(=O)N(c2ccccc2)C(C(=O)NCc2ccccc2)c2ccco2)cc1 (stereo unspecified)	?	?	-	-	18µM	?
Cc1cc(CCCCCCCCc2cc(C)cc(=O)o2)oc(=O)c1	-	-	-	-	16.4µM	?
CCc1ccc(S(=O)(=O)c2nnn3c2nc(NCc2ccccc2)c2cc(Cl)ccc23)cc1	-	.	-	-	?	?
CCOc1ccccc1N(C(=O)c1snc(C(N)=O)c1N)C(C(=O)NCCC(C)C)c1ccco1 (stereo unspecified)	-	-	-	-	20.6µM	?
Cc1ccc(Nc2ccc(N)cc2S(=O)(=O)O)cc1	-	-	-	-	-	-
Cc1ccc(C23CC4CC(CC(C(=O)NC(C)C)(C4)C2)C3)cc1	-	-	.	-	25.9µM	?
CC(C)(C)c1ccc(-c2nnc(N)o2)cc1	-	.	-	-	-	-
CN(C)c1ccc(CNC(=O)CN2C(=O)c3cccnc3Oc3ccc(Cl)cc32)cc1	-	.	-	-	?	?
O=S(=O)(c1cccs1)N1CCN(c2nc(-c3cccs3)nc3ccccc23)CC1	.	.	-	.	20µM	?
COc1ccc2c(CNCc3ccco3)c(C(=O)O)n(Cc3cccc(F)c3)c2c1	-	.	-	-	?	-
Fc1ccc2[nH]c3c(Cl)ncnc3c2c1	-	-96	-	-	-	-
C=CCN1C(=O)N(c2ccc(F)cc2)C(=O)C1CC(=O)Nc1ccc(Cl)cc1 (stereo unspecified)	-	-	-	-	-	-
COc1ccc(Nc2ncnc3c2cnn3-c2ccc(C)cc2)cc1Cl	-	.	-	-	23.1µM	?
COc1ccc(C(C)(O)c2nc(-c3cccc(O)c3)cs2)cc1 (stereo unspecified)	-	?	.	-	23µM	18µM
O=C(Nc1ccc2c(c1)OCO2)N1CCN(c2ncc(C(F)(F)F)cc2Cl)CC1	-	-61	-	-	12µM	21µM
CN1CCc2c(sc3c2C(=O)NC(c2ccc(C(C)(C)C)cc2)N3)C1 (stereo unspecified)	-	.	.	-	13µM	?
O=S(=O)(CCSc1nc2ccccc2o1)c1nc2ccccc2s1	?	-99	-	-	3.7µM	4.1µM
CCSC1=N/C(=C\c2ccccc2)C(=O)N1c1ccc(OC)cc1	-	-	-	-	21µM	?
COc1ccc(CCn2c(N)c(S(=O)(=O)c3cccs3)c3nc4ccccc4nc32)cc1OC	-	-55.0	-	-	?	?
Cc1nn(-c2ccccn2)c2c1-c1nc(N)ncc1CC2	-	-	-	-	?	?
COc1ccc(NCc2nnc(SCC#N)n2-c2ccccc2OC)cc1	-	-	-	-	16µM	?
CCN(CC)S(=O)(=O)c1ccc(N/N=C/c2cc(OC)c(OC)cc2OC)nc1	-	-	-	-	?	-
CCN1CCC(N(Cc2ccc(F)cc2)C(=O)Nc2ccc(C)c(F)c2)CC1	.	.	-	-	?	?
COC(=O)COc1cccc2c(=O)n(CC(=O)NCCc3ccccc3)ccc12	?	-	-	-	-	-
COc1ccc(NC(=O)C23CC4CC(C2)CC(c2ccc(C)cc2)(C4)C3)cc1	-	-	-	-	23.1µM	29.1µM
SMILES	TGFb inhibitor	IL1B secr inh	TDP1 inh	HepG2 tox	DT40 TDP1 no CPT	DT40 TDP1 CPT
Cc1csc2nc(COC(=O)c3ccc(NC(=O)C(C)Oc4ccccc4)cc3)cc(=O)n12 (stereo unspecified)	-	.	-	-	?	?
CCNC(=S)NN=C1CCC(C(C)(C)C)CC1 (stereo unspecified)	-	-	-	-	18µM	?
Cc1ccc(NC(=O)CSc2nc3ccc(NC(=O)CCc4ccccc4)cc3s2)cc1	-	.	-	-	?	?
CCCc1nc(NCc2ccccn2)c2nnn(Cc3ccccc3F)c2n1	-	-	-	-	?	?
N#Cc1ccc(-c2ccc(OCC(O)CN3CCCCC3)cc2)cc1 (stereo unspecified)	-	?	.	-	?	23.1µM
CCCCCCCCN1C(=O)[C@H](CC(=O)NCCC(C)C)C[C@@]2(C(=O)OC)CC(C)(C)CC=C12	.	-	.	.	?	?
COc1ccc(/C=N/NC(=O)c2cccnc2)cc1O	-	-	.	-	-	-
Cc1ccc(NC(=O)Cn2c(O)c(N=NC(N)=O)c3ccccc32)cc1	-	-	-	-	?	?
COc1ccc(C(=O)Nc2nc(OCC(F)(F)F)cnc2/C=C\c2ccccc2)c(OC)c1	-	-	.	-	?	20.6µM
O=C(Nc1ccncc1)C1CCN(S(=O)(=O)c2ccccc2)CC1	-	-	.	-	?	?
COc1ccc(Oc2ncnc3c2oc2ccccc23)cc1	-	.	-	-	?	?
COc1ccc(S(=O)(=O)N2CCOCC2)cc1C(=O)Nc1ccc(N2CCCCCC2)cc1	-	-	.	-	18µM	18µM
O=C(CSc1nc2ccccc2s1)N1CCN(C(=O)c2ccco2)CC1	-	-	-	-	?	-
CCOc1ccc2oc(C(=O)NC3CCN(Cc4ccccc4)CC3)c(C)c2c1	?	-63.6	-	-	5.17µM	3.66µM
CCOC(=O)c1c(CN2CCCCC2)n(C)c2cc(Br)c(OC)cc12	-	-	-	-	11.2µM	?
CCc1cc(=O)[nH]c(SCc2nc(-c3ccccc3)no2)n1	?	.	-	-	?	?
COc1ccc(NC(=O)c2ccc(COc3ccccc3OC)o2)cc1OC	-	-	-	-	23µM	15µM
CC(C)c1ccc(OCC(=O)N(c2ccccn2)C2CCCCC2)cc1	-	-	-	-	14.6µM	?
CC1(C(=O)NCC2CC2)Cc2c(-c3cccc(C(N)=O)c3)ccnc2O1 (stereo unspecified)	-	-	.	-	?	?
COC(=O)C1=C(C)N(Cc2ccccc2)C(=NCc2cc(OC)c(OC)c(OC)c2)N[C@H]1c1ccc(Br)cc1	?	?	-	-	18.4µM	13µM
CN(C)C1=NCCN1CC1CCCCCC1	-	-	-	-	?	-
COc1cccc(-c2cc(C(=O)NC3CC3)c3ccccc3n2)c1	-	-	-	-	?	?
